Assay outcomes deposited in PubChem BioAssay by National Center for Advancing Translational Sciences (NCATS).
ELG1 repair inh: qHTS screen for small molecules that inhibit ELG1-dependent DNA repair in human embryonic kidney (HEK293T) cells expressing luciferase-tagged ELG1. HEK293T ELG1-luciferase reporter, luminescence, 16 h; DNA damage induced by 5-fluorouridine. Potency, µM (top dose mostly 46.1 µM), without a hit: top-dose activity change, negative = inhibition, actives largely listed as inhibitors. actives 2.3% (n = 330,000); further: on the % scale 0 is the no-effect control and ±100 the full control effect; nearly all actives have a fitted effect of over 55% in size
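Quantitative HTS, concentration-response format. 2,000 cells/well co-treated with 5-fluorouridine and compound, 16 hr in 5% CO2 at 37 °C; ONE-Glo luminescence read after 30 min.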
KB-3-1 tox: qHTS assay for MDR1-selective chemotherapeutics: Primary screen using the parental adenocarcinoma cell KB-3-1; KB-3-1 viability, CellTiter-Glo ATP luminescence, 72 h; Potency, µM (highest dose often 46.1 µM), most hits filed as cytotoxic; actives 1.4% (n = 400,000); AID 1347075, 2019; further: on the % scale 0 is the no-effect control and ±100 the full control effect; nearly all actives have a fitted effect of over 60% in size
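KB-3-1 parental drug-naive adenocarcinoma cells in DMEM/10% FBS, incubated 72 h at 37 C with pin-transferred compounds across a concentration series. Viability by CellTiter-Glo luminescence; concentration-response curves fitted after normalization.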
MCF10A rereplic: A quantitative high throughput screen for small molecules that induce DNA re-replication in MCF 10a normal breast cells | actives 2.9% (n = 350,000) | MCF 10A DNA re-replication, Hoechst nuclear intensity, 48 h | Potency, µM (titrated, usually from 46.1 µM), without a hit: at the highest dose activity, positive = re-replication, usual class: activators | AID 624296, 2012; further: % of control where 0% means no effect; nearly all actives have a fitted effect of over 50% in size
SW480 rerep: A quantitative high throughput screen for small molecules that induce DNA re-replication in SW480 colon adenocarcinoma cells; SW480 DNA re-replication, Hoechst DNA content imaging, 48 h; Potency, µM (doses to about 46.1 µM), for inactives: top-dose re-replication activation, most hits filed as activators; actives 1.8% (n = 340,000); AID 624297, 2012; further: % of control where 0% means no effect; nearly all actives have a fitted effect of over 55% in size
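First, 250 cells per well were seeded. Next, compound or vehicle (23 nL) was pinned in, plates sat 48 hr at 37 C. Finally Hoechst was added for 40 min before fluorescence scanning.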
KB-V1 cytotox: qHTS assay for MDR1-selective chemotherapeutics: Primary screen using the drug-selected MDR subline cells KB-V1 | KB-V1 MDR cells viability, CellTiter-Glo, 72 h | Potency, µM (titrated, usually from 46.1 µM), most hits filed as cytotoxic | actives 3.4% (n = 400,000) | AID 1347076, 2019; further: on the % scale 0 is the no-effect control and ±100 the full control effect; nearly all actives have a fitted effect of over 60% in size
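KB-V1 cells (P-gp-expressing MDR subline of KB-3-1) in phenol-red-free DMEM with 10% FBS were exposed to library compounds over a concentration series for 72 h at 37 degrees C. Viability read by CellTiter-Glo luminescence; concentration-effect curves fitted after normalization.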
Numbers without * were called inactive; i = inactive; ? = inconclusive; nt = no result shown; ! = a repeat was not active; [ ] = another dose, or the depositor's remark. Only some compounds are listed: those with a hit (about 8.1% of all), similar ones and a draw of the others. The call rests on the fitted dose curve; in most records, active means well fitted curve in the direction sought with a large enough effect; inconclusive means small, poorly fitted or top-dose-only effect, or another doubt; inactive means no such curve, though single readings can be large; an effect the other way counts as inactive or inconclusive. Potency means the concentration at half of the fitted maximal effect.

SMILES | ELG1 repair inh | KB-3-1 tox | MCF10A rereplic | SW480 rerep | KB-V1 cytotox
CCOC(=O)c1cc2c(=O)n3ccccc3nc2n(CCCOC)c1=NC(C)=O | -18% | i | ? | ? | i
CC(=O)N1CCN(c2ccc(NC(=O)c3ccc([N+](=O)[O-])cc3Cl)cc2)CC1 | -17% | i | 4% | -1% | i
CC1(C)c2ccccc2C(=O)c2ccccc21 | nt | i | 5% | -4% | i
CCOc1ccc2nc(NC(=O)c3ccco3)sc2c1 | ? | i | -11% | 7% | ?
COC(=O)C1=C(C)NC(C)=C(C(=O)OC(C)(C)CN(C)CCC(c2ccccc2)c2ccccc2)C1c1cccc([N+](=O)[O-])c1 (stereo not given) | nt | nt | 15% | 12µM* | nt
CCCCC(=O)Nc1c2c(nn1-c1ccc(C)cc1)CS(=O)(=O)C2 | -1% | i | -3% | -7% | i
COc1ccccc1C(=O)NC(C)C(c1cccs1)N1CCN(C)CC1 (stereo not given) | 12% | i | -9% | 3% | 18µM*
Cc1ccc(S(=O)(=O)Nc2cccc3cccnc23)c([N+](=O)[O-])c1 | ? | ? | ? | 18µM* | ?
O=C1c2ccccc2[C@@H]2C[C@@H](O)[C@H](Nc3cccc4ccccc34)CCN12 | ? | i | ? | 18µM* | i
Cn1c(NCCO)nc2c1c(=O)n(Cc1cccc(F)c1)c(=O)n2C | nt | i | nt | nt | i
COc1ccc(Sc2nnc(Cc3ccccc3)c3ccccc23)cc1 | -19% | i | 9.2µM* | ? | ?
Cc1ccc(C(=O)CC(SCC(=O)O)c2ccc([N+](=O)[O-])cc2)cc1 (stereo not given) | 0% | i | 18µM* | ? | i
CCCn1c2ccc(C)cc2c2n[nH]c(=S)nc21 | 1% | i | 2% | 15µM* | i
COCCN1C[C@@H](CO)O[C@@H](n2cnc3c(N4CCCC4)ncnc32)C1 | nt | i | nt | nt | i
CC(O)(c1ccncc1)c1nc(-c2cccc(C(F)(F)F)c2)cs1 (stereo not given) | nt | i | nt | nt | ?
CCCNC(=O)C(Cc1ccccc1F)NC(=O)c1ccc(C#N)cc1 (stereo not given) | ? | i | ? | 2% | i
CC1CC(C)CN(C(=O)/C=C/c2ccc([N+](=O)[O-])s2)C1 (stereo not given) | ? | i | 22% | ? | ?
O=C1CC[C@@H](C(=O)N2CSC[C@@H]2C(=O)Nc2cccc(C(F)(F)F)c2)N1 | nt | i | nt | nt | i
CCN(CC(=O)Nc1ccccc1OC)C(=O)C1CCCC1 | 16% | i | 0% | 2% | 13µM*
CN1C(=O)/C(=C\c2cc(N=Nc3ccccc3)ccc2O)SC1=S | 5% | ? | 2.9µM* | -1% | ?
CCOC(=O)c1c(NC(=O)CSc2nnc(C)s2)sc2c1CCC(CC)C2 (stereo not given) | ? | i | 12% | ? | 5.8µM*
CC(C)(C)n1cnc2cc(NCc3cccs3)ccc21 | ? | i | 2% | -2% | ?
Cc1cc2oc(=O)cc(C)c2cc1NC(=O)CCl | -4% | ? | 29% | ? | i
COC(=O)C1=C(C)OC(N)=C(C#N)C1c1ccccc1 (stereo not given) | 5% | i | -3% | 1% | i
COc1ccc(-c2nc(N3CCCCCC3)sc2C(=O)c2ccccc2)cc1 | ? | i | 15µM* | 6% | i
N#CC(=C(O)COC(=O)CCC1CCCCC1)c1nc2ccccc2[nH]1 | nt | i | ? | 12% | i
